Measured values published in PubChem BioAssay (Tox21).
Records with an inconclusive call do not appear. Calls of active or inactive are those of the source. Unless noted, the call rests on the fitted dose curve; in most records, active means well fitted curve in the direction sought with a large enough effect in the repeat runs; inconclusive means weak or mixed curves; inactive means no such curve, though single readings can be large; an effect the other way counts as inactive or inconclusive.

Key:
[1] = qHTS assay to identify small molecule antagonists of the retinoid acid receptor (RAR) signaling pathway - cell viability counter screen (AID 1159551); further: nearly all actives have a fitted effect of over 35% in size; further: potency means the concentration at half of the fitted maximal effect
Outline: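 Cytotoxicity counter screen: ATP content quantified by CellTiter-Glo luminescence in C3RL4 cells treated 6 hr at 37 C with compound and retinol (1 uM final). Cells plated at 1,000/well and cultured overnight before dosing.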

[2] = qHTS assay to identify small molecule antagonists of the estrogen related receptor (ERR) signaling pathway from Tox21 library - cell viability counter screen (AID 1224834); further: nearly all actives have a fitted effect of over 30% in size; further: potency means the concentration at half of the fitted maximal effect
Outline: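 CellTiter-Fluor fluorescence, read after 30 min at 37 C, measures viability of ERR cells. Cells plated at 2,000/well and incubated 6 h before pin-tool compound addition, then exposed 17.5 hours at 37 C.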

[3] = target: Luciferin 4-monooxygenase (Photinus pyralis) (UniProt P08659); experiment: qHTS assay to identify small molecule inhibitors of firefly luciferase (AID 1224835); further: series mostly up to about 120 µM; nearly all actives have a fitted effect of over 25% in size
Outline: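 Inhibition of purified Photinus luciferase is measured by luminescence. Substrate levels (D-luciferin, ATP) sit at their KM values. Each compound is tested in a concentration series.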

[4] = qHTS assay to identify small molecule agonists of the constitutive androstane receptor (CAR) signaling pathway - cell viability counter screen (AID 1224836); further: series mostly up to about 92 µM; nearly all actives have a fitted effect of over 45% in size
Outline: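 Using CellTiter-Fluor, viability of HepG2 cells harbouring hCAR and CYP2B6-2.2kb was measured following 23 h incubation with a 15-concentration compound series plus PK11195 (0.75 uM final).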

[5] = qHTS assay to identify small molecule antagonists of the constitutive androstane receptor (CAR) signaling pathway - cell viability counter screen (AID 1224837); further: nearly all actives have a fitted effect of over 45% in size; further: potency means the concentration at half of the fitted maximal effect; on activity change, negative = cytotoxicity: series mostly up to about 92 µM
Outline: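 Cytotoxicity counter-screen: CellTiter-Fluor fluorescence after 23 h compound exposure (15-point qHTS) in double-stable HepG2-CYP2B6-hCAR cells, with 50 nM CITCO added.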

[6] = target: Nuclear receptor subfamily 1 group I member 3 (Homo sapiens) (UniProt Q14994); experiment: qHTS assay to identify small molecule antagonists of the constitutive androstane receptor (CAR) signaling pathway (AID 1224838);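 further: HepG2 cells stably expressing hCAR with CYP2B6 luciferase reporter stimulated by CITCO; nearly all actives have a fitted effect of over 40% in size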
Outline: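 Antagonism measured as luciferase signal (ONE-Glo, 30 min, room temperature) in CAR-stimulated cells: HepG2-CYP2B6-hCAR double-stable line exposed 24 hr at 37 C to compound in a 15-point series plus 50 nM CITCO.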

[7] = qHTS assay to identify small molecule antagonists of the estrogen related receptor signaling pathway with the pleiotropic PPARgamma coactivator (PGC) from Tox21 10K library - cell viability counter screen (AID 1224840; active means well fitted cell-killing curve with a large enough effect in the repeat runs, not every such curve was filed as active; further: nearly all actives have a fitted effect of over 40% in size; further: potency means the concentration at half of the fitted maximal effect)
Outline: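 Counter-screen for cytotoxicity: after 17.5 h compound exposure at 37 C, CellTiter-Fluor reagent added to PGC/ERR cells for 30 min and fluorescence read. Cells were seeded at 2,000 per well 6 h before dosing.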

[8] = target: Thyrotropin receptor (Homo sapiens) (UniProt P16473); experiment: qHTS assay to identify small molecule agonists of the thyroid stimulating hormone receptor (TSHR) signaling pathway (AID 1224843; calls by dose curve; further: nearly all actives have a fitted effect of over 45% in size; further: potency means the concentration at half of the fitted maximal effect)
Outline: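 A cell-based cAMP HTRF format was run in TSHR-transfected HEK293 cells, 800 per well. Treatment: 30 min, room temperature. Detection: 1 h with labelled cAMP and anti-cAMP cryptate. Concentration-response over 15 points, three replicates.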

[9] = qHTS assay to identify small molecule agonists of the hypoxia (HIF-1) signaling pathway - cell viability counter screen (AID 1224844; calls by dose curve; further: nearly all actives have a fitted effect of over 50% in size; further: potency means the concentration at half of the fitted maximal effect)
Outline: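 Cytotoxicity measured by CellTiter-Glo ATP luminescence in the wells also read for beta-lactamase signal. Cells were HRE-bla ME-180 (2,000/well, 0.5% dialyzed FBS), exposed to compounds for 17 h at 37C.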

[10] = target: Nuclear receptor subfamily 1 group I member 3 (Homo sapiens) (UniProt Q14994); experiment: qHTS assay to identify small molecule agonists of the constitutive androstane receptor (CAR) signaling pathway (AID 1224839);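 further: HepG2 cells stably carrying human CAR and a CYP2B6 luciferase reporter; series mostly up to about 92 µM; nearly all actives have a fitted effect of over 15% in size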
Outline: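 Double-stable HepG2 cells (hCAR, CYP2B6-2.2kb) seeded 4 h before compound addition. Exposure 24 h with 0.75 uM PK11195 final. Luciferase detected by ONE-Glo.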

[11] = qHTS assay to identify small molecule antagonists of the estrogen related receptor signaling pathway with the pleiotropic PPARgamma coactivator (PGC) from Tox21 10K library (AID 1224841; call rule not given here; further: actives are mostly falling curves and most rising ones were filed inactive; nearly all actives have a fitted effect of over 50% in size; further: potency means the concentration at half of the fitted maximal effect; on activity, negative = inhibition: series mostly up to about 92 µM)
Outline: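 Luminescence (One-Glo, 30 min at room temperature) after 18 h compound treatment at 37 C of PGC/ERR reporter cells plated at 2,000 cells/well and settled 6 h beforehand.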

[12] = qHTS assay to identify small molecule agonists of the estrogen related receptor signaling pathway with the pleiotropic PPARgamma coactivator (PGC) from Tox21 10K library (AID 1224842); further: nearly all actives have a fitted effect of over 15% in size
Outline: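 Luminescence from One-Glo (30 min, room temperature) measured after PGC/ERR cells had 18 h at 37 C with pinned compound (23 nL in DMSO). Cells had been seeded at 2,000 per well and pre-incubated 6 h.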

[13] = qHTS assay to identify small molecule antagonists of the estrogen related receptor (ERR) signaling pathway - cell viability counter screen (AID 1224818);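 further: series mostly up to about 46 µM; viability measured after 17.5 h of compound exposure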
Outline: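 Cytotoxicity counter screen: fluorescence from CellTiter-Fluor, added after 17.5 h compound exposure at 37 C and read 30 min later. ERR cell line seeded at 2,000 cells/well, preincubated 6 h before dosing.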

[14] = qHTS assay to identify small molecule antagonists of the estrogen related receptor (ERR) signaling pathway (AID 1224819;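 further: luminescence from an ERR-driven luciferase reporter measured with One-Glo reagent; series mostly up to about 46 µM; nearly all actives have a fitted effect of over 50% in size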)
Outline: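 LOPAC library screened for antagonism as reduced One-Glo luminescence in ERR reporter cells (2,000/well). Compounds were added after 6 h pre-incubation and left 18 h at 37C; reading followed a 30 min room-temperature reagent step.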

[15] = qHTS assay to identify small molecule agonists of the estrogen related receptor (ERR) signaling pathway (AID 1224820)
Outline: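 Luminescence readout (One-Glo, 30 min RT) from NTP-supplied ERR cell line exposed to compounds for 18 h at 37 C. Cells seeded 2,000 per well and pre-incubated 6 h before pin-tool compound transfer.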

[16] = qHTS assay to identify small molecule antagonists of the estrogen related receptor signaling pathway with the pleiotropic PPARgamma coactivator (PGC) cell viability counter screen (AID 1224822; further: series mostly up to about 46 µM)
Outline: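 Viability counter-screen read by fluorescence intensity after 30 min with CellTiter-Fluor at 37 C; PGC/ERR reporter cells were exposed to compounds for 17.5 h at 37 C following a 6 h preincubation.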

[17] = qHTS assay to identify small molecule agonists of the estrogen related receptor signaling pathway with the pleiotropic PPARgamma coactivator (PGC) (AID 1224823)
Outline: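 Luminescence readout (One-Glo, 30 min RT) from PGC/ERR cell line treated 18 h at 37 C with pin-tool-delivered DMSO compound solutions; cells plated 6 h before dosing. Quantitative HTS format.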

[18] = tested on: estrogen-related receptor alpha (ERRalpha) with PGC-1alpha coactivator, human; experiment: qHTS assay to identify small molecule antagonists of the estrogen related receptor signaling pathway with the pleiotropic PPARgamma coactivator (PGC) (AID 1224821; calls by dose curve;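 further: series mostly up to about 46 µM; lower luminescence signal means antagonism of PGC/ERR signalling; nearly all actives have a fitted effect of over 50% in size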)
Outline: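 PGC/ERR reporter cells; 6 h pre-incubation 37 C/5% CO2; pin-tool compound in DMSO, 18 h 37 C; One-Glo added, 30 min RT; luminescence read. qHTS antagonist mode.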

[19] = qHTS assay to identify small molecule agonists of the retinoic acid receptor (RAR) signaling pathway (AID 1159553)
Outline: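 Luminescence was measured 30 min after luciferase reagent addition at room temperature. Before that, C3RL4 reporter cells (1,000 per well, plated overnight) were treated with compound for 6 hr at 37 C and 5% CO2.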
On the % scale 0 is the no-effect control and ±100 the full control effect.

Chain of Nuclear receptor subfamily 1 group I member 3 (Homo sapiens) (Q14994 whole entry, looked up): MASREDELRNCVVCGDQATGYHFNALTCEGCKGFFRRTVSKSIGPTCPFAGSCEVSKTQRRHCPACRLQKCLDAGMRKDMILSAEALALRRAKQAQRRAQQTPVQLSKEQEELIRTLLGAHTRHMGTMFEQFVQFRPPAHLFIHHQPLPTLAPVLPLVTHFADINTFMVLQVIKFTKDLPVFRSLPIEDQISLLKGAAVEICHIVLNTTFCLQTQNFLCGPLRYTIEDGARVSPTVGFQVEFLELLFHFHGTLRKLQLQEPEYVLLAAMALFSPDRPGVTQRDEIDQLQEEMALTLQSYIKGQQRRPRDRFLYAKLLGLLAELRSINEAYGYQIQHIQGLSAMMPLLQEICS
Chain of Thyrotropin receptor (Homo sapiens) (P16473 whole entry, looked up): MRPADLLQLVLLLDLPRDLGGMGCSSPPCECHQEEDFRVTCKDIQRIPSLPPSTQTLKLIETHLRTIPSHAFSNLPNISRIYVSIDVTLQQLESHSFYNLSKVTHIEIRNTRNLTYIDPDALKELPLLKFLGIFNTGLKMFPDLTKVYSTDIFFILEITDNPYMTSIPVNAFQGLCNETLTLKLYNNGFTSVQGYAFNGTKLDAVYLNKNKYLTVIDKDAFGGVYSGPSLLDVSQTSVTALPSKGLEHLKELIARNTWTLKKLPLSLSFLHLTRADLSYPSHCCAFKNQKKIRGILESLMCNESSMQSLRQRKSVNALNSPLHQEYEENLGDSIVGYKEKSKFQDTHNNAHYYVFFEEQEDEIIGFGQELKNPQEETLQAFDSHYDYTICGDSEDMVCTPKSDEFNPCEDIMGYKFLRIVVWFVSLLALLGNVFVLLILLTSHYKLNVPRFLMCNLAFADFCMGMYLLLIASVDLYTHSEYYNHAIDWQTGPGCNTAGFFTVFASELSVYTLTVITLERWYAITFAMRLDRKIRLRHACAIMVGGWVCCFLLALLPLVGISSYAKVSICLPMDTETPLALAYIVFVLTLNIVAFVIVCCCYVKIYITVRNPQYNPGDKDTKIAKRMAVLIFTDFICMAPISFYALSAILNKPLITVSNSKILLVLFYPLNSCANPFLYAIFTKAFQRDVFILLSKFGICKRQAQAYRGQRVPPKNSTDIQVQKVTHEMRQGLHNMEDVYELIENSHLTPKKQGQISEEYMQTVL
Chain of Luciferin 4-monooxygenase (Photinus pyralis) (P08659 whole entry, looked up): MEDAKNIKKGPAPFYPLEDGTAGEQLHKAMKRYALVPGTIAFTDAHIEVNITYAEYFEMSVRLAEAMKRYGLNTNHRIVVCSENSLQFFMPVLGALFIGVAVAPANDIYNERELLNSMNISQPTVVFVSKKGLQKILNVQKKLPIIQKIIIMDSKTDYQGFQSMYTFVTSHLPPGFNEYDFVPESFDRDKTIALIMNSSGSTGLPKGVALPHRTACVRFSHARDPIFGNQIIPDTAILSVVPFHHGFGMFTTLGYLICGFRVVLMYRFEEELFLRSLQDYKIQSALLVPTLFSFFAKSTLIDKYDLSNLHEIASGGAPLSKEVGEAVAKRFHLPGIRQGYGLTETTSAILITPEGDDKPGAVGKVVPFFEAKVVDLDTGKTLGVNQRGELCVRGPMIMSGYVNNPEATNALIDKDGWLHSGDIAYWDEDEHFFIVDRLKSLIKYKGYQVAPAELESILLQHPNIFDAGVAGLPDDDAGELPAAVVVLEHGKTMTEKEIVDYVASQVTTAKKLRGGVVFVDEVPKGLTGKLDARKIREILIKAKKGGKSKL

C=CC(C)(CCC=C(C)C)OC(=O)/C=C/c1ccccc1 (stereo not drawn)
inactive: Potency [1] | Potency [2] | Potency [3] | Potency [4] | Potency [5] | Potency [6] | Potency [7] | Potency [8] | Potency [9]

COC(=O)NCCC[Si](OC)(OC)OC
inactive: Potency [1] | Potency [2] | Potency [3] | Potency [4] | Potency [5] | Potency [10] | Potency [7] | Potency [11] | Potency [12] | Potency [8]

C=CC(=C)CC/C=C(\C)CCC=C(C)C
inactive: activity change, negative = cytotoxicity [1] -0.128% [at 19 µM] | viability change, negative = cytotoxic [2] 0.736% [at 19 µM] | activity change, negative = inhibition [3] 0.425% [at 23.6 µM] | viability change, negative = cytotoxic [4] 4.77% [at 19 µM] | activity change, negative = cytotoxicity [5] -2.25% [at 19 µM] | activity, negative = inhibition [6] 8.18% [at 19 µM] | activation [10] 4.39% [at 19 µM] | viability change, negative = cytotoxic [7] -0.28% [at 19 µM] | activity, negative = inhibition [11] 0% [at 19 µM] | activation [12] 0% [at 19 µM] | activation [8] -0.893% [at 19 µM] | activity change, negative = cytotoxicity [9] 1.43% [at 15.8 µM]

CC(=O)Nc1ccc(O)cc1
inactive: Potency [1] | Potency [2] | Potency [3] | Potency [4] | Potency [5] | Potency [7] | Potency [9]

CCCCCCCC/C=C\CCCCCCCC(=O)NCc1ccc(O)c(OC)c1
inactive: Potency [1] | Potency [13] | Potency [14] | outcome [15] | Potency [16] | outcome [17] | Potency [2] | Potency [3] | Potency [4] | Potency [10] | Potency [7] | Potency [12] | Potency [9]

CC(C)c1cccc(C(C)C)c1N1C(=O)c2ccc(O)cc2C1=O
active: Potency [1] 61.1 µM
inactive: Potency [16] | Potency [3] | Potency [7] | Potency [8] | Potency [9]

Cc1cnccn1
inactive: Potency [1] | Potency [2] | Potency [3] | Potency [4] | Potency [5] | Potency [6] | Potency [10] | Potency [7] | Potency [12] | Potency [9]

Cc1cc(C)c(C=O)c(C)c1
inactive: Potency [1] | Potency [2] | Potency [3] | Potency [4] | Potency [5] | Potency [7] | Potency [8] | Potency [9]

c1cc(OCC2CO2)cc(OCC2CO2)c1 (stereo not drawn)
active: Potency [2] 60.6 µM | Potency [7] 68 µM
inactive: Potency [1] | Potency [3] | Potency [4] | Potency [5] | Potency [8]

Clc1nc2ccccc2s1
inactive: Potency [1] | Potency [2] | Potency [3] | Potency [4] | Potency [5] | Potency [7] | Potency [8] | Potency [9]

COC(=O)CC(C)CCC=C(C)C (stereo not drawn)
inactive: Potency [1] | Potency [2] | Potency [3] | Potency [4] | Potency [5] | Potency [7] | Potency [12] | Potency [9]

CC(C)OC(=O)c1cc(C(=O)OC(C)C)cc([N+](=O)[O-])c1
active: Potency [8] 22.2 µM
inactive: Potency [1] | Potency [13] | Potency [14] | outcome [15] | outcome [18] | Potency [16] | outcome [17] | Potency [2] | Potency [4] | Potency [5] | Potency [6] | Potency [7] | Potency [11] | Potency [9]

CCCCCCC(C)Nc1ccc(Nc2ccccc2)cc1 (stereo not drawn)
inactive: Potency [1] | Potency [19] | Potency [3] | Potency [4] | Potency [5] | Potency [7] | Potency [8]

CC1=CCC(=O)O1
inactive: Potency [1] | Potency [2] | Potency [3] | Potency [4] | Potency [6] | Potency [10] | Potency [7] | Potency [11] | Potency [12] | Potency [8] | Potency [9]

CC(C)=C1CC[C@@H](C)CC1=O
inactive: Potency [1] | Potency [2] | Potency [3] | Potency [4] | Potency [5] | Potency [6] | Potency [10] | Potency [7] | Potency [8] | Potency [9]

CC(C)N=C(N)/N=C(\N)Nc1ccc(Cl)cc1
inactive: Potency [1] | Potency [19] | Potency [3] | Potency [5] | Potency [7] | Potency [11] | Potency [9]

CCN(CC)CCCN(c1ccccc1)C1Cc2ccccc2C1
inactive: Potency [1] | Potency [13] | Potency [16] | Potency [3] | Potency [5] | Potency [7] | Potency [8]
active: Potency [9] 23.9 µM

COC(=O)C1=C(C)NC(C)=C(C(=O)OCCCN2CCC(c3ccccc3)(c3ccccc3)CC2)C1c1cccc([N+](=O)[O-])c1 (stereo not drawn)
inactive: Potency [1] | Potency [19] | Potency [12]
active: Potency [2] 21.1 µM | Potency [5] 23.7 µM | Potency [7] 26.6 µM | Potency [11] 10.6 µM | Potency [9] 21.3 µM

Cc1cncc(C)c1
inactive: Potency [1] | Potency [2] | Potency [3] | Potency [4] | Potency [5] | Potency [6] | Potency [10] | Potency [7] | Potency [8] | Potency [9]

CC(C)c1ccccc1N
inactive: Potency [1] | Potency [2] | Potency [3] | Potency [4] | Potency [5] | Potency [6] | Potency [10] | Potency [7] | Potency [11] | Potency [12] | Potency [8] | Potency [9]

c1ccc(Sc2ccccc2)cc1
inactive: Potency [1] | Potency [2] | Potency [3] | Potency [4] | Potency [5] | Potency [7] | Potency [9]
